Molecules are shown by their SMILES. ± gives the standard deviation of the averaged measurements.

Common to all, as to test: cell proliferation (confluence) relative to DMSO control; higher = less growth inhibition
Holding throughout (conditions): 5 uM; 6 d

Assay [1] relates to BT549. In outline: (§1)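 Confluence of triple-negative breast cancer cell lines was measured by phase-contrast imaging on an IncuCyte ZOOM and normalised to DMSO-only wells. Cells went into 384-well plates at 500 per well and, after adhering, were exposed to epigenetic chemical probes in DMSO at a final 5 μM for 6 d. A ×10 objective was used, and images were analysed with Incucyte 2016 software.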

Assay [2] deals with CAL120. In outline: as §1
Assay [3] relates to HCC1143. The method in brief:
as §1

Assay [4] concerns HCC1395. In outline: as §1
The test system of assay [5] is HCC153. The method in brief: as §1
The test system of assay [6] is HCC1806. The method in brief:
as §1

The subject of assay [7] is HCC38. The method in brief:
as §1

Assay [8] has as its system HCC70. In outline: as §1
For assay [9], the system named is Hs578-T. The method in brief: as §1
The test system of assay [10] is MB157. The method in brief:
as §1

Assay [11] concerns SUM149-PT. The method in brief: as §1
The subject of assay [12] is SUM159-PT. The method in brief:
as §1

With `COc1cc(C(=O)N2CC[C@@H](O)[C@@H](N)C2)cc2nc(-c3cc4ccccc4n3CC3CC3)n(C)c12`, the cell proliferation in [1] came out at 97.5 ± 1.7%; in assay [2] it was 97.9 ± 2.2%; in [3], 97.3 ± 1.2%; in [4] it was 99.953 ± 0.017%; in assay [5], 59.2 ± 12%; in assay [6] it was 79.3 ± 7.7%. For the same molecule, the cell proliferation in assay [7] is 99.49 ± 0.46%; in assay [8], 88.1 ± 8%; in [9], 97.5 ± 1.4%; in [10] it was 90.8 ± 11%; in [11] it was 87.2 ± 9.1%; in assay [12] it was 99.994 ± 0.0032%.

As to `O=C(O)CNC(=O)c1c(O)c2ccccc2n(Cc2ccccc2)c1=O`, the cell proliferation in assay [1] is 99.17 ± 0.41%; in [2] it was 88.7 ± 5.2%; in assay [3] it was 97.3 ± 1.9%; in assay [4], 99.51 ± 0.21%; in [5], 83.7 ± 4.2%; in assay [6], 98.07 ± 0.77%. The cell proliferation in [7] amounted to 98.2 ± 1.1%; in [8] it was 98.48 ± 0.74%; in assay [9], 95 ± 1.8%; in [10], 95.4 ± 3.5%; in assay [11] it was 88 ± 5%; in assay [12], 99.986 ± 0.0083%.

In the case of `c1ccc([C@@H]2C[C@H]2NC2CCNCC2)cc1`, the cell proliferation in assay [1] came out at 99.73 ± 0.11%; in assay [2], 90.8 ± 1.6%; in assay [3], 97.61 ± 0.58%; in assay [4] it was 99.99 ± 0.0084%; in assay [5] it was 86.3 ± 2.5%; in assay [6], 99.68 ± 0.28%. Also, the cell proliferation in assay [7] turned out to be 99.69 ± 0.18%; in assay [8], 90.9 ± 5.3%; in assay [9] it was 96.3 ± 1.6%; in assay [10], 86.3 ± 7.8%; in assay [11], 64.1 ± 20%; in assay [12], 99.974 ± 0.029%.
